Structures are written as SMILES. Values joined by “and” are separate entries in the source; they are usually repeats but may differ in a detail not shown here. Identical values can stand only once. Inconclusive results are not listed. Where a call stands in place of a potency, no number is given. Active and inactive are the calls of the source. Calls come from the whole dose curve; as a rule, active = well fitted cell-killing curve with a large enough effect in the repeat runs; inconclusive = weak or mixed curves, or effect the other way; inactive = flat fitted curve, though single readings scatter.
Potency is the fitted concentration of half-maximal effect.

This assay can be described thus: Nuclear factor erythroid 2-related factor 2/antioxidant responsive element (Nrf2/ARE) small molecule agonists: qHTS cell viability counter screen in human keratinocytes (AID 1919968). Note: nearly all actives have a fitted effect of over 55% in size. The following applies: KeratinoSens HaCaT ARE cells viability, CellTiter-Fluor, 24 h; series mostly up to 92.4 µM. From the text:
U.S. Tox21 Program National Center for Advancing Translational Sciences [NCATS] Division of Preclinical Innovation [DPI] U.S. Environmental Protection Agency [EPA] National Institutes of Environmental Health Sciences [NIEHS] National Toxicology Program [NTP] U.S. Food and Drug Administration [FDA] Tox21 Assay Overview: Oxidative stress has been implicated in the pathogenesis of a variety of diseases ranging from cancer to neurodegeneration. The antioxidant response element (ARE) signaling pathway plays an important role in the amelioration of oxidative stress. The KeratinoSens (Givaudan, Switzerland) is an in vitro test method which quantifies luciferase induction as a measure of activation of Keap1-Nrf2-antioxidationt/electrophile response element (ARE) dependant pathway in HaCaT human keratinocytes stably transfected with a selectable plasmid. The KeratinoSens assay is a cell-based assay with a reporter cell line to detect potential skin sensitizers by their ability to induce the Nrf2/ARE-response. The activation of the report gene under culture conditions can be detected by ONE-Glo Luciferase Assay System (Promega, Madison, WI). This cell line has been used to screen the Tox21 10K compound library to identify agonists that induce oxidative stress. The cytotoxicity of the Tox21 compound library against the KS-ARE cell line was tested in parallel by measuring the cell viability using CellTiter- Fluor assay system (Promega, Madison, WI) in the same wells.
Tox21 Assay Protocol Summary: HaCaT derived cell line KeratinoSens were dispensed at 1,500 cells/5uL/well in 1536-well white wall/solid bottom plates using a Multidrop Combi (ThermoFisher Scientific, Waltham, MA) dispenser. After the assay plates were incubated at 37 C/5% CO2 for 5 h, 23 nL of compounds dissolved in DMSO, positive controls or DMSO only was transferred to the assay plate by a pintool workstation (Kalypsys, San Diego, CA). The plates were incubated at 37 C/5% CO2 for 23 h, followed by addition of 1uL/well of CellTiter-Fluor reagent into the assay plates using a Flying Reagent Dispenser (Aurora Discovery, San Diego, CA) for cell viability readout that measures cytotoxicity. After 1 h incubation at 37 C/5% CO2 the fluorescence intensity was measured using a ViewLux (PerkinElmer, Shelton, CT) plate reader.
A general note: qHTS replaces the single test concentration by a dilution series.
`OC[C@@H](O)[C@H]1O[C@@H]2O[C@H](C(Cl)(Cl)Cl)O[C@@H]2[C@H]1O`: the Potency entry was “inactive”.
Consider `Cn1cc[n+](C)c1` (tested in a mixture with another compound), for which the Potency result is “inactive”.
Regarding `CCCCn1cc[n+](C)c1`, the Potency entry is “inactive”.
In the case of `CCC(=O)OC1(c2ccccc2)CCN(C)CC1` it was “inactive”; in that of `CC(C)OC(=O)Nc1ccccc1`, “inactive”.
`CNC(=O)Oc1cccc2c1OC(C)(C)C2`: the Potency entry is “inactive”.
Turning to `O=[N+]([O-])c1ccc(Cl)c([N+](=O)[O-])c1`, the Potency was 24.7 µM (active) and 43.3 µM (active).
For `CCOP(=S)(OCC)Oc1cc(C)nc(C(C)C)n1`, the Potency entry is “inactive”.
Regarding `CCOS(=O)(=O)OCC`, the Potency entry was “inactive”.
As to `Fc1cc(Br)ccc1CBr`, the Potency result was “inactive”.
`Brc1ccc(Br)cc1`: the Potency entry was “inactive”.
On to `CC(C)c1cccc(C(C)C)c1O`, for which the Potency result is “inactive”.
For the molecule `COC(=O)c1ccc(CBr)cc1`, the Potency entry is “inactive”.
For the molecule `CCN(CC)C(=S)S`, the Potency is 27.5 µM (active) and 7.65 µM (active) and 13.7 µM (active).
As for `NNC(N)=S`, the Potency was 16 µM (active).
In the case of `CC(C)NC(C)C`, the Potency entry is “inactive”.
The same measure for `N#CC(Br)Br`: “inactive”; for `CN(C)c1ccccc1`: “inactive”.
For the molecule `CCNCC`, the Potency result is “inactive”.
The same measure for `O=C(O)c1ccccn1`: “inactive”.
Consider `CCCCSP(=O)(SCCCC)SCCCC`, for which the Potency result was “inactive”.
Consider `O=[N+]([O-])/C=C/c1ccccc1`, for which the Potency was 17.5 µM (active) and 27.3 µM (active).
With `COc1ccc(C=O)cc1OC`, the Potency entry is “inactive”.
For `CCc1cccc(CC)c1N(COC)C(=O)CCl`, the Potency result was “inactive”.
In the case of `CCOC(=O)C1OC1(C)c1ccccc1` (stereo not given) it was “inactive”; in that of `CCCCCCCCCCCC(=O)O`, “inactive”.
For the molecule `O=S(=O)(O)C(F)(F)C(F)(F)C(F)(F)C(F)(F)C(F)(F)C(F)(F)F`, the Potency entry was “inactive”.
For `OCCCl`, the Potency result was “inactive”.
As for `CCOP(=S)(OCC)OP(=S)(OCC)OCC`, the Potency entry was “inactive”.
The same measure for `BrCC(Br)c1ccccc1` (stereo not given): “inactive”; for `Clc1nc(Cl)nc(Nc2ccccc2Cl)n1`: “inactive”; for `CCCCOCCOP(=O)(OCCOCCCC)OCCOCCCC`: “inactive”.
In the case of `CCCCOC(=O)c1ccccc1C(=O)O`, the Potency entry was “inactive”.
The same measure for `O=C(Cl)c1ccccc1`: “inactive”; for `N#Cc1ccc(O)cc1`: “inactive”.
For `O=C1C(Cl)=C(Cl)C(=O)c2ccccc21`, the Potency is 24.4 µM (active) and 48.6 µM (active).
In the case of `N#CCCO`, the Potency result is “inactive”.
In the case of `CC(C)(c1ccccc1)c1ccc(O)c(C(C)(C)c2ccccc2)c1`, the Potency is 13.6 µM (active) and 30.6 µM (active).
Consider `CCOP(=S)(OCC)SCn1c(=O)oc2cc(Cl)ccc21`, for which the Potency result was “inactive”.
For `C=C(C)CCl`, the Potency result was “inactive”.

For the origin of these results see PubChem BioAssay (Tox21).
